Screening data: PubChem, National Center for Advancing Translational Sciences (NCATS)
12-LOX inh: blocks human arachidonate 12S-lipoxygenase. hit rate 1.1% among 580,000. Potency, µM (highest dose often 108 µM), inactives show at the top dose activity change, negative = inhibition, hits mostly inhibitors. purified 12hLO, xylenol orange hydroperoxide absorbance. P18054. AID 1671190; also: potency is read from the fitted curve at half-maximal effect; % is scaled to controls: 0 for no effect and ±100 for the full control effect
Target sequence (P18054 whole entry, looked up): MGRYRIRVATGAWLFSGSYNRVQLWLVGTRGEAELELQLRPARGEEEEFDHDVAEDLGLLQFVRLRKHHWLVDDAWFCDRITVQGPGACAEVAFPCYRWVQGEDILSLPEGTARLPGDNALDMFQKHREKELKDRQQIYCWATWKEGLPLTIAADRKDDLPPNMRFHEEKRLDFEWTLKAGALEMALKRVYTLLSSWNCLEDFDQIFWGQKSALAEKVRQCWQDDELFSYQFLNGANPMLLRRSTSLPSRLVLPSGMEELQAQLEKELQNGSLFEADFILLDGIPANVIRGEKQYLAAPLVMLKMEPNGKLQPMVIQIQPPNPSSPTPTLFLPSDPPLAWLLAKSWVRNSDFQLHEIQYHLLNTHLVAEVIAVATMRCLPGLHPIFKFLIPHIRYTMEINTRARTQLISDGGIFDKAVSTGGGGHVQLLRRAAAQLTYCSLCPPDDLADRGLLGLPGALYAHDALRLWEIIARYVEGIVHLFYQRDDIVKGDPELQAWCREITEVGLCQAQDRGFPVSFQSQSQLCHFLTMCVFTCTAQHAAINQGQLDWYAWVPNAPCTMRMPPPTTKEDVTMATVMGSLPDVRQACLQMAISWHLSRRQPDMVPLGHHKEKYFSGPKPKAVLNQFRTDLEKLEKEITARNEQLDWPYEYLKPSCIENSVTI
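Purified human 12hLO at 150 nM in 25 mM Hepes, 0.01% Triton X-100, pH 7.0, preincubated 15 min at room temperature with compound. Reaction started with 40 uM arachidonic acid, 30 min at room temperature. Hydroperoxide measured by Fe-xylenol orange, 573/405 nm absorbance ratio.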
uPA generation: cell surface uPA generation inhibition; cell surface uPA generation assay, qHTS; Potency, µM (titrated, usually from 38.3 µM), for inactives: at the highest dose activity change, negative = inhibition, actives largely listed as inhibitors; hit rate 0.31% among 330,000; AID 540303; active = well fitted inhibition curve with a large enough effect; inconclusive = small, poorly fitted or top-dose-only effect; inactive = no such curve, though single readings can be large or run the other way; tested in mouse RAW 264.7 cells; also: potency is read from the fitted curve at half-maximal effect; % is scaled to controls: 0 for no effect and ±100 for the full control effect; nearly all actives have a fitted effect of over 55% in size
Nrf2 ARE act: activates Nrf2 signaling | AREc32 ARE-luciferase reporter (MCF7-derived line), luminescence, 24 h | Potency, µM (series often up to 46.1 µM), for inactives: top-dose activation, actives largely listed as activators | hit rate 0.31% among 410,000; also: potency is read from the fitted curve at half-maximal effect; % of control where 0% means no effect; nearly all actives have a fitted effect of over 65% in size
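Cells of the AREc32 ARE-luciferase line are plated in OPTI-MEM containing 5% FBS and left overnight at 37 deg C. Compounds are pinned in, incubation continues 24 hr, and firefly luciferase signal is then measured.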
IL2 activator: IL-2 activation. IL-2 activation reporter assay, cell-based qHTS; stimulated with anti-CD3/CD4/CD28 beads; in transgenic mouse T cells. activation, % (series mostly up to about 46 µM). hit rate 0.065% among 360,000; in the data active = activation above about 50%; inconclusive = mostly about 30% to 49%; also: 0% is about no effect
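Unstimulated transgenic mouse T cells, 750 per well, received compound and, after 60 minutes, anti-CD3/anti-CD4 bead plus anti-CD28 stimulation. EGFP and DsRed were quantified after 18 hours.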
a7 integrin act: activates integrin-mediated alleviation for muscular dystrophy; alpha7betagal myoblasts, beta-gal FDG fluorescence, 48 h; Potency, µM (series often up to 38.3 µM), for inactives: at the highest dose activation, actives largely listed as activators; hit rate 0.064% among 350,000; AID 624291;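 also: potency is read from the fitted curve at half-maximal effect; 100% = response of the positive control SU9516; nearly all actives have a fitted effect of over 60% in size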
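alpha7betagal+/- myoblasts (passage 13, 250/well) treated 48 h at 37C with compounds at 1:260 dilution of DMSO stock. Lysed, then beta-galactosidase activity read as FDG fluorescence (ex 480/em 540) after 30 min, with pre-read for autofluorescence.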
An asterisk follows results filed as active; ? = inconclusive; nt = not tested or not shown; ! = not active in a repeat; [ ] = remark or other dose. This is a sample that favours compounds with a hit; in the whole collection about 1.5% have one here. Unless noted, calls follow the shape of the dose curve; as a rule, active = well fitted curve in the direction sought with a large enough effect; inconclusive = small, poorly fitted or top-dose-only effect, or another doubt; inactive = no such curve, though single readings can be large; an effect the other way counts as inactive or inconclusive.

SMILES	12-LOX inh	uPA generation	Nrf2 ARE act	IL2 activator	a7 integrin act
CN(c1ccccc1)S(=O)(=O)c1ccc(C(=O)OCC(=O)NCc2cccs2)cc1	0%	?	0%	1	?
CC(=O)Oc1c2ccccc2c(OC(C)=O)c2ccccc12	-1%	nt	nt	nt	nt
Cc1ccc(C(=O)NCCc2cccs2)cc1	4%	5µM*	-3%	-3	16%
CCOc1ccccc1NC(=O)c1cc(-c2ccco2)nc2ccccc12	11µM*	nt	nt	nt	nt
COc1ccc(O)c(O)c1/C=C1\[C@@H](C)CCC2C(C)(C)CCC[C@]12C (some centres not stated)	2.2µM*	nt	nt	nt	nt
COc1ccc(S(=O)(=O)N2CCOCC2)cc1C(=O)NCc1c(C)nn(Cc2ccccc2)c1C	9%	8%	0%	-2	8%
O=c1c(Cl)c(N/N=C/c2ccc(Br)cc2)cnn1-c1ccccc1	-24%	5%	7.1µM*	-2	-51%
Clc1ccccc1/C=N/NC1=Nc2cccc3cccc1c23	-22%	0%	17%	244*	10%
CCOC(=O)c1cnc2c(C)c(Cl)ccc2c1NCCCN1CCOCC1	45µM*	-14%	0%	-1	-29%
CS(=O)(=O)N1CCCC1C(=O)NC1CCCCC1 (configuration not stated)	-2%	nt	nt	nt	nt
CC(=O)Nc1ccc(-n2cc(-c3ccccc3)[nH]c2=S)cc1	28µM*	7%	3%	-3	21%
O=C1NCC(c2ccc(Cl)cc2)Cc2[nH]c(-c3ccc(O)cc3)nc21 (configuration not stated)	47%	nt	nt	nt	nt
CCC(=O)N1N=C(c2ccc(Cl)cc2)CC1c1ccco1 (configuration not stated)	0%	-4%	3%	-1	13%
CC(C)c1ccc(NC(=O)c2cc(Br)ccc2Br)cc1	-12%	3%	7.1µM*	-2	1%
CN(C)c1ccc(-c2sc(Nc3ccccc3)n[n+]2-c2ccc(F)cc2)cc1	45µM*	10%	1%	0	-4%
Cc1ccc2nc(C3CCN(Cc4ccc(-c5cccs5)cc4)CC3)[nH]c(=O)c2c1	35µM*!	nt	nt	nt	nt
Oc1ccc(Cl)cc1-c1cc(-c2ccco2)[nH]n1	?	-4%	?	-2	-43%
Cc1ccc(C(=O)NC(=S)/C=C2\N(C)c3ccccc3C2(C)C)cc1	10µM*	?	0%	0	-44%
O=S(=O)(c1ccc2nc(NC3CCCCC3)ccc2c1)N1CCCC1	11µM*	nt	nt	nt	nt
Cc1ccc(O)c(NC(=O)c2noc3c2CCCC3)c1	-25%	nt	7.9µM*	nt	nt
COc1cc(C=NOC(=O)Nc2ccccc2)cc(OC)c1OC	3%	-1%	0%	0	0%
Cc1ccc(Nc2nc(-c3ccc(C)cc3)c(CC(=O)O)s2)cc1	40µM*	2%	10%	1	-15%
Cc1ccccc1N/N=C/c1ccc(C#N)cc1	?	7%	0%	-1	23%
N#CC1=C(N)SC(N)=C(C#N)C1c1cccc(Oc2ccccc2)c1	14µM*	17%	8%	5	-23%
O=C1NCc2ccccc2CC12CCN(Cc1ccc(O)cc1)C2 (configuration not stated)	2%	nt	nt	nt	nt
SMILES	12-LOX inh	uPA generation	Nrf2 ARE act	IL2 activator	a7 integrin act
CN(C)C(=S)Nc1cccc(C(F)(F)F)c1	-3%	8%	0%	0	10µM*
COc1cc(C)cc2oc(=O)c(CC(=O)NCCCn3ccnc3)c(C)c12	8%	nt	nt	nt	nt
COc1ccccc1COn1c(=O)c(-c2ccco2)[n+]([O-])c2ccccc21	-14%	-3%	9%	0	6%
CCc1ccc(Nc2ccc3cc(S(=O)(=O)N4CCCC4)ccc3n2)cc1	14µM*	nt	nt	nt	nt
Cc1cccc(CSCc2ccc(-c3nc(-c4ccc(Br)cc4)no3)o2)c1	3.5µM*	nt	nt	nt	nt
COC(=O)C1=C(C)N(Cc2ccc(Cl)cc2)C(=S)NC1c1ccc(Cl)cc1 (configuration not stated)	32µM*	nt	nt	nt	nt
O=C(NC(=S)NC1CCCC1)c1ccccc1	13µM*	2%	0%	-1	?
COc1ccc2c(c1)CC/C(=C\c1ccc(Br)o1)C2=O	22µM*	nt	nt	nt	nt
CC(OC(=O)c1cccs1)C(=O)NC1CCCCC1C (configuration not stated)	0%	-5%	0%	2	-2%
CC(C)(CNC(=O)CSc1nnnn1-c1ccccc1)N1CCOCC1	-28%	nt	nt	nt	nt
Nc1nsc2ccccc12	-15%	?	11µM*	-3	-50%
Cc1cc(-n2cccn2)ccc1CN(C)CC(C)N1CCOCC1 (configuration not stated)	76%	nt	nt	nt	nt
Cc1cc2nc(-c3cccnc3SCC(=O)NCc3ccco3)[nH]c2cc1C	?	?	5%	2	-22%
COc1ccc(CCN(C)c2ccc(C(N)=O)cc2[N+](=O)[O-])cc1OC	-16%	-11%	2%	-2	?
O=C(NCc1ccc(Cl)cc1)c1ccc(N2CC3CC(C2)[C@H]2CCCC(=O)N2C3)nc1 (some centres not stated)	-15%	nt	nt	nt	nt
N#C/C(C(=O)CCl)=C(/c1ccc(F)cc1)N1CCOCC1	22µM*	nt	nt	nt	nt
COc1cc(NC(=O)C2C3C=CC(C3)C2C(=O)O)ccc1NC(=O)c1ccccc1 (configuration not stated)	-1%	-1%	2%	1	8.9µM*
N#CC(C(=O)C1=Cc2ccccc2OC1)c1nc2ccccc2[nH]1 (configuration not stated)	-8%	nt	nt	nt	nt
CCC(=O)NC(=S)Nc1ccc(NC(=S)NC(=O)c2ccccc2)cc1	?	-8%	1%	-1	-13%
Cn1ncc2c(C(=O)N3CCN(c4ncccn4)CC3)cc(-c3ccc([S+](C)(=O)[O-])cc3)nc21	0%[6.33 µM]	nt	nt	nt	nt
CC(=O)N1CCN([C@H]2[C@@H]3OC[C@@H](O3)[C@@H](NCc3cnc4ccccc4c3)[C@@H]2O)CC1	38%[176 µM]	nt	nt	nt	nt
COc1cccc(Oc2coc3cc(OC(=O)c4ccc(F)cc4)ccc3c2=O)c1	-3%	nt	nt	nt	nt
CCn1cc(CN2C[C@@H]3C(=O)N(Cc4ccc5c(c4)OCO5)C(=O)[C@@H]3C2)cn1	14%	nt	nt	nt	nt
CNc1c(NC(=O)NCc2ccc(F)cc2)c(=O)oc2ccccc12	2%	nt	nt	nt	nt
CN(C(=O)OC(C)(C)C)c1ccc(-c2nc3ccccc3s2)cc1	-4%	2µM*	-2%	-1	nt
SMILES	12-LOX inh	uPA generation	Nrf2 ARE act	IL2 activator	a7 integrin act
COc1cccc([S+](=O)([O-])N2CCn3c(nn(-c4cccc(Cl)c4)c3=O)C2)c1	6.3µM*	nt	nt	nt	nt
CC(C)(C)c1ccc(C(=O)NCCOc2ccccc2)cc1	0%	-3%	-2%	-2	3%
NC(C(=O)O)C(CC(=O)O)c1ccc(Cl)cc1 (configuration not stated)	1%	nt	nt	nt	nt
COc1ccc(NC(=O)c2cc(-c3ccccc3)nc3c2cnn3C(C)C)cc1	182%	8.9µM*	2%	1	?
O=C(CCc1ccccc1)NNC(=S)NC(=O)c1ccc(Cl)cc1	13µM*	-1%	2%	0	-23%
CC(C)NC(=O)[C@@H]1C[C@@H](N)CN1C(=O)c1cccc2ccccc12	1%	nt	nt	nt	nt
